Publication PMC7862700, “An all-to-all approach to the identification of sequence-specific readers for epigenetic DNA modifications on cytosine”

Tests used:
Test in all cases: DAPPL (digital affinity profiling via proximity ligation, sequencing); 10 mM Tris-HCl pH 7.5, 50 mM NaCl, 1 mM DTT, 4% glycerol, room temperature, 30 min; GST-TFs on glutathione beads, 16-mer random dsDNA library, 0.1% formaldehyde crosslink after washing; high values mean tight binding
FEV = target: T1, FEV (Homo sapiens, UniProt Q99581 1-238); details: protein: recombinant; tags: N-terminal GST; dsDNA, one strand shown
T1 sequence: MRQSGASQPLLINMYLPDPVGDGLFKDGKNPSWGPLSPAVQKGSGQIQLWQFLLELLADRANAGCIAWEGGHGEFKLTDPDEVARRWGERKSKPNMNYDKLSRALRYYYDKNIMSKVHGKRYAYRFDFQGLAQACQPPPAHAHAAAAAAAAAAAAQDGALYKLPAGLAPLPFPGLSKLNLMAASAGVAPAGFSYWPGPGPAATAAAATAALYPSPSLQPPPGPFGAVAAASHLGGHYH
Outline: (§1)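 Human transcription factors fused to GST were expressed in yeast, captured on glutathione beads, given DNA barcodes and pooled with a GST-only negative control. Pools were incubated with 200 nmole of a 16-mer random double-stranded DNA library in Tris/NaCl/DTT/glycerol buffer at room temperature for 30 min. They were then washed, crosslinked with 0.1% formaldehyde, proximity-ligated (BsaI/T4 ligase, 1 h, 37 °C), PCR-amplified and sequenced on an Illumina NextSeq500. Binding signal is each 6-mer's read frequency for a factor divided by its frequency for the GST control.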

ETV5 = ETV5 (Homo sapiens, UniProt P41161 1-510); details: protein: recombinant; tags: N-terminal GST; dsDNA, one strand shown
Outline: as §1

HSF1 = HSF1 (Homo sapiens, UniProt Q00613 1-529); details: protein: recombinant; tags: N-terminal GST; chain copies: 3; dsDNA, one strand shown
Outline: as §1

SPIC = target: T2, SPIC (Homo sapiens, UniProt Q8N5J4 1-248); details: protein: recombinant; tags: N-terminal GST; dsDNA, one strand shown
T2 sequence: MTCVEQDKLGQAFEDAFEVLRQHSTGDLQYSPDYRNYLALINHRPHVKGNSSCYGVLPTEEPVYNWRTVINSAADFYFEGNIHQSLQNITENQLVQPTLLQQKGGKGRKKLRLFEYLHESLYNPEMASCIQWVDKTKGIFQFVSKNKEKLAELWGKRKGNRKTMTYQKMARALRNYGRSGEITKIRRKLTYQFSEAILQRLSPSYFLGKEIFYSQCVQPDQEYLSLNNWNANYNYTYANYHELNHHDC
Outline: as §1

ELF4 = ELF4 (Homo sapiens, UniProt Q99607 1-663); details: protein: recombinant; tags: N-terminal GST; dsDNA, one strand shown
Outline: as §1

ELK4 = target: T3, ELK4 (Homo sapiens, UniProt P28324-2 1-405); details: protein: recombinant; tags: N-terminal GST; dsDNA, one strand shown
T3 sequence: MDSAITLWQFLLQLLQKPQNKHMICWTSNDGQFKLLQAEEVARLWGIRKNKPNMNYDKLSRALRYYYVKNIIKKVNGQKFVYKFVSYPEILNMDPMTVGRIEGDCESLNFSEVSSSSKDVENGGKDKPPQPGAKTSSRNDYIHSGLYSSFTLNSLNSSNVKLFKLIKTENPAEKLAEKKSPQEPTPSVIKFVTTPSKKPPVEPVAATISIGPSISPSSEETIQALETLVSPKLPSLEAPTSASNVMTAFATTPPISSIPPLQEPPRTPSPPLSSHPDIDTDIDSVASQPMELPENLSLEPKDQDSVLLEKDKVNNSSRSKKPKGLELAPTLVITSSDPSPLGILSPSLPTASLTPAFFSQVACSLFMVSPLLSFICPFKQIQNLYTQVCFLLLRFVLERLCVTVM
Outline: as §1

ETV2 = target: T4, ETV2 (Homo sapiens, UniProt O00321 1-342); details: protein: recombinant; tags: N-terminal GST; dsDNA, one strand shown
T4 sequence: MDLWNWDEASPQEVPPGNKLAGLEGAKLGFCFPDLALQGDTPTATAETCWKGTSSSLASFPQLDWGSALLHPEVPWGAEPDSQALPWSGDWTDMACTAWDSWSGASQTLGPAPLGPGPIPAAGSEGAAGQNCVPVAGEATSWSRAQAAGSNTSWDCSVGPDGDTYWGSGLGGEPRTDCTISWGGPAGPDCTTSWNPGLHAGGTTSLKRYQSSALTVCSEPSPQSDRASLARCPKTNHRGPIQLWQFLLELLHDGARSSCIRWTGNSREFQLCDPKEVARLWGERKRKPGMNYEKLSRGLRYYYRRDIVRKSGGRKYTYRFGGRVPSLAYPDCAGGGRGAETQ
Outline: as §1

ELF3 = target: T5, ELF3 (Homo sapiens, UniProt P78545 1-371); details: protein: recombinant; tags: N-terminal GST; dsDNA, one strand shown
T5 sequence: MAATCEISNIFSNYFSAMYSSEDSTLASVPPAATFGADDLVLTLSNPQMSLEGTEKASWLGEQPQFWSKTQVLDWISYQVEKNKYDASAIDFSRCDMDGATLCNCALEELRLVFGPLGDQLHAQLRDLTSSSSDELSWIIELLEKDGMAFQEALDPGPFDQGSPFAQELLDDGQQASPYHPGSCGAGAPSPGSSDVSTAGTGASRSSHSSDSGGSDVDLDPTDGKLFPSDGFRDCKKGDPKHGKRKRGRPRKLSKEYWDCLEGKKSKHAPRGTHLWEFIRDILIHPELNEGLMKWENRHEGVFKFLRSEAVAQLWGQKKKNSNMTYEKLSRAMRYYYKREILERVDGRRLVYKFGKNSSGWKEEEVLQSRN
Outline: as §1

CRX = CRX (Homo sapiens, UniProt O43186 1-299); details: protein: recombinant; tags: N-terminal GST; dsDNA, one strand shown
Outline: as §1

ETV1 = ETV1 (Homo sapiens, UniProt P50549 1-477); details: protein: recombinant; tags: N-terminal GST; dsDNA, one strand shown
Outline: as §1

ERF = target: T6, ERF (Homo sapiens, UniProt P50548 1-548); details: protein: recombinant; tags: N-terminal GST; dsDNA, one strand shown
T6 sequence: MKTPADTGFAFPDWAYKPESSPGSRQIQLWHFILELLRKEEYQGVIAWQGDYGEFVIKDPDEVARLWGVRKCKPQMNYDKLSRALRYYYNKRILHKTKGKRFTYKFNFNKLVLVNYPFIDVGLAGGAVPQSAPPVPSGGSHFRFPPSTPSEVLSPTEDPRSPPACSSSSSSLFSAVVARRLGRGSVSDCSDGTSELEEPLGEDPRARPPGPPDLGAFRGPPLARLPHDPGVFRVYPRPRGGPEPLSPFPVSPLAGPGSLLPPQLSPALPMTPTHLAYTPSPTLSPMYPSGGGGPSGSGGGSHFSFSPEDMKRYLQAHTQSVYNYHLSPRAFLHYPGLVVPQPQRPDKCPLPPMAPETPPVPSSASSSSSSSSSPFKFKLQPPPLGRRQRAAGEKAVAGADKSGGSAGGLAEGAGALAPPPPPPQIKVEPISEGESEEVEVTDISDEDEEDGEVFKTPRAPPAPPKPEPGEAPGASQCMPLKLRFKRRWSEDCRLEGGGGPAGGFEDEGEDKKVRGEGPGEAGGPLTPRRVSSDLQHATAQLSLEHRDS
Outline: as §1

ETV3L = target: T7, ETV3L (Homo sapiens, UniProt Q6ZN32 1-361); details: protein: recombinant; tags: N-terminal GST; dsDNA, one strand shown
T7 sequence: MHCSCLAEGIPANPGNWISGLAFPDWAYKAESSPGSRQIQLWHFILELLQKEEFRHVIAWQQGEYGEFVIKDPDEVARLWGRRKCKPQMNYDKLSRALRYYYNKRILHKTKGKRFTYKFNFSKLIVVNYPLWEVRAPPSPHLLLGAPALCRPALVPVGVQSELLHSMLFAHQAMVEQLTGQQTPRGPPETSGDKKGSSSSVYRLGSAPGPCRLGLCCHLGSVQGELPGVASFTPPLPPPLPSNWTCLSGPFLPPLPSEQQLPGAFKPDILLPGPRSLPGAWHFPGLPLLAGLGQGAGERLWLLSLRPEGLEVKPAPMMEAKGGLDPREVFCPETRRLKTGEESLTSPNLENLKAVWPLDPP
Outline: as §1

ETS2 = target: T8, ETS2 (Homo sapiens, UniProt P15036 1-469); details: protein: recombinant; tags: N-terminal GST; dsDNA, one strand shown
T8 sequence: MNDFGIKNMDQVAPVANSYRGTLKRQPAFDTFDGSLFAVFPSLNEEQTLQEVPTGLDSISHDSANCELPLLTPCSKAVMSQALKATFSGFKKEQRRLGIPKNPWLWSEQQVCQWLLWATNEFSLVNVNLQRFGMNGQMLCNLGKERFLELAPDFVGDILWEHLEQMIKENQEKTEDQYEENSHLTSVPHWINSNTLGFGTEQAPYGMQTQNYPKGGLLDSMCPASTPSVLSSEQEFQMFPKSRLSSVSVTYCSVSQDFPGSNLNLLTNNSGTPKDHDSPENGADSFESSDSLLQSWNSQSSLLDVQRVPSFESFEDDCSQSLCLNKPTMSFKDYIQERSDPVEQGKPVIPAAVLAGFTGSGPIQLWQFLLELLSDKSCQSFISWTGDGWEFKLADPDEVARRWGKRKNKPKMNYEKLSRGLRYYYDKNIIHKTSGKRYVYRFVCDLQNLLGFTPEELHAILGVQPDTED
Outline: as §1

SPDEF = target: T9, SPDEF (Homo sapiens, UniProt O95238 1-335); details: protein: recombinant; tags: N-terminal GST; dsDNA, one strand shown
T9 sequence: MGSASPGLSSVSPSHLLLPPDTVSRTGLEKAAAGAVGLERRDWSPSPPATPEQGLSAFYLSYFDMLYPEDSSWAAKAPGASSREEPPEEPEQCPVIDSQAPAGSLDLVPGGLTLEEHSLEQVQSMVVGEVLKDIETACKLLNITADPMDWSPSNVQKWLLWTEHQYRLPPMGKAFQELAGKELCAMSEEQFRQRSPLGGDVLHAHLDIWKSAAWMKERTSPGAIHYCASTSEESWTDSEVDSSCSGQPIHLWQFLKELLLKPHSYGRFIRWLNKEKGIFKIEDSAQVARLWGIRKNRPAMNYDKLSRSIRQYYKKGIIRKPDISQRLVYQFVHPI
Outline: as §1

ETV7 = target: T10, ETV7 (Homo sapiens, UniProt Q9Y603 1-341); details: protein: recombinant; tags: N-terminal GST; dsDNA, one strand shown
T10 sequence: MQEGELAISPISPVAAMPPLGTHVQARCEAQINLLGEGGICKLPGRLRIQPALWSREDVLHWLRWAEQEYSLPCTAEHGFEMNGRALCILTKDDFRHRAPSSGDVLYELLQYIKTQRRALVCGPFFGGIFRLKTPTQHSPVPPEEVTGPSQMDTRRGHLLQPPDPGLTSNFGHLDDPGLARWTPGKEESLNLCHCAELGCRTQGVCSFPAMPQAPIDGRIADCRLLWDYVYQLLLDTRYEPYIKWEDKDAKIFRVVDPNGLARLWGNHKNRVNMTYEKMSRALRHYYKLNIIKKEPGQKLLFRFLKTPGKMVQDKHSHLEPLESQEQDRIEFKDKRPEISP
Outline: as §1

ELF5 = target: T11, ELF5 (Homo sapiens, UniProt Q9UKW6-2 1-255); details: protein: recombinant; tags: N-terminal GST; dsDNA, one strand shown
T11 sequence: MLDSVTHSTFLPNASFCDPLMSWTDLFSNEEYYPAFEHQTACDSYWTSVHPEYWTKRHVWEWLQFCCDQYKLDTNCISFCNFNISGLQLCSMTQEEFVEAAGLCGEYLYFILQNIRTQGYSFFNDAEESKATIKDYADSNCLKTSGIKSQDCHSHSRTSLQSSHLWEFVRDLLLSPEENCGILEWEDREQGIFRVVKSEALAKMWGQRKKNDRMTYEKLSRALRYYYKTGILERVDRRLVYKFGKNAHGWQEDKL
Outline: as §1

ETV3 = target: T12, ETV3 (Homo sapiens, UniProt P41162-2 1-143); details: protein: recombinant; tags: N-terminal GST; dsDNA, one strand shown
T12 sequence: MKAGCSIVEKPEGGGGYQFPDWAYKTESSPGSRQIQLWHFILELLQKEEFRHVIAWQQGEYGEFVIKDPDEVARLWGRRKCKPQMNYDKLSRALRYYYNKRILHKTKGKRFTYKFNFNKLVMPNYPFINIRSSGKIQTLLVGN
Outline: as §1

ETV6 = ETV6 (Homo sapiens, UniProt P41212 1-452); details: protein: recombinant; tags: N-terminal GST; dsDNA, one strand shown
Outline: as §1

Chain of ETV6 (P41212 whole entry): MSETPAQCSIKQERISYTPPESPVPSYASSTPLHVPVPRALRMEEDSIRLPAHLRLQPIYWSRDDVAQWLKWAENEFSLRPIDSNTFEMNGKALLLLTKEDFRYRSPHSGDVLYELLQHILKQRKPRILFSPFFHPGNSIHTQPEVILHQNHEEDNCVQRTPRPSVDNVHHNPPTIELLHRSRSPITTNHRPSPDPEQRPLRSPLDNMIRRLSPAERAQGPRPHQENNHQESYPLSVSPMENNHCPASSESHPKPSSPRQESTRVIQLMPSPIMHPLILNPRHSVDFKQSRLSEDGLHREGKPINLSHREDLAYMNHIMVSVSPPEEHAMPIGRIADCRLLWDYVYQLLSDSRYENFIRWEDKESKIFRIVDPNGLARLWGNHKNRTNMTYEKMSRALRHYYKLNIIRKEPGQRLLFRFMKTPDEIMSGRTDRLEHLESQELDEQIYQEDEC
Chain of ETV5 (P41161 whole entry): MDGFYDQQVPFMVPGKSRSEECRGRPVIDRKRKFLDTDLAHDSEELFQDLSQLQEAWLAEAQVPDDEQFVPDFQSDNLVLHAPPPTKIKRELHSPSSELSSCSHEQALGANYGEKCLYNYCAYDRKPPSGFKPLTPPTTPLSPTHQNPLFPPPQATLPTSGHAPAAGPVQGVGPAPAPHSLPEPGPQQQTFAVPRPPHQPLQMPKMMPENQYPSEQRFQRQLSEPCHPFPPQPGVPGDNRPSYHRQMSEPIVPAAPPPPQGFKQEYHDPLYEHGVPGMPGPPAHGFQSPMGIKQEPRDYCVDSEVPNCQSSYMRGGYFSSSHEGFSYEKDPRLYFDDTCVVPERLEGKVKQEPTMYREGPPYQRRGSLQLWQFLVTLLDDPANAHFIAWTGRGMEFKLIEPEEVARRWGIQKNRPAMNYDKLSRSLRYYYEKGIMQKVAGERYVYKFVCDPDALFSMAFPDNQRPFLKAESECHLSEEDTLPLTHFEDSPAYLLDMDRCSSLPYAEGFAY
Chain of ETV1 (P50549 whole entry): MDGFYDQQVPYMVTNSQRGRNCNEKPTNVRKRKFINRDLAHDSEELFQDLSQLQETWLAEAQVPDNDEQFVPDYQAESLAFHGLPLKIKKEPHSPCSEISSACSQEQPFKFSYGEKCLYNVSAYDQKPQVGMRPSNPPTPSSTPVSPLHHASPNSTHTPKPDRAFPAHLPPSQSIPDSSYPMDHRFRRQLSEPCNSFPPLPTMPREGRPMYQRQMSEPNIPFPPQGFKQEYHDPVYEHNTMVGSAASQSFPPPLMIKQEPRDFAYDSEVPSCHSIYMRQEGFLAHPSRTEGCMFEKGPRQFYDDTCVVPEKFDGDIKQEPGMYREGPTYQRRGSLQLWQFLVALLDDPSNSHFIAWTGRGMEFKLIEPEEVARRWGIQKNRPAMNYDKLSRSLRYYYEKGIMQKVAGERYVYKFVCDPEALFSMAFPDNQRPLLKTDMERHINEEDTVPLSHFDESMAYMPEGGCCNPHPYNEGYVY
Chain of ELF4 (Q99607 whole entry): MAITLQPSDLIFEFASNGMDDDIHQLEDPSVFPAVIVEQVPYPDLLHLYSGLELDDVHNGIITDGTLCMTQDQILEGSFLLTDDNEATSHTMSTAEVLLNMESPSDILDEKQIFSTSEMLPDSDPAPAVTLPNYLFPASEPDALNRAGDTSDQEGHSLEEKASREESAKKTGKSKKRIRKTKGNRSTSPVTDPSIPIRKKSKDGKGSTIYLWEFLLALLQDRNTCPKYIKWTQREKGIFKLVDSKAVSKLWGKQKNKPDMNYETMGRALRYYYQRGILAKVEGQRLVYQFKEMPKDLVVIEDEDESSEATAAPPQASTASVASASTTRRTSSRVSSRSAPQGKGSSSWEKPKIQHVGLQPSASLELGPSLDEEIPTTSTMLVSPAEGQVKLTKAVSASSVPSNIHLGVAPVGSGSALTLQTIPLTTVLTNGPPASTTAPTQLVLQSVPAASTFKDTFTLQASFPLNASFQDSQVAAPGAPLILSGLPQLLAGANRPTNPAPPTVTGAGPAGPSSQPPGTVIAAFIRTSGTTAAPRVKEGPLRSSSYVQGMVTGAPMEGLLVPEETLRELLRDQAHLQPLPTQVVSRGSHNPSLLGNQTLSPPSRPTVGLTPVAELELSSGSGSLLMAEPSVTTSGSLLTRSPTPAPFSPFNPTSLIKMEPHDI
Chain of CRX (O43186 whole entry): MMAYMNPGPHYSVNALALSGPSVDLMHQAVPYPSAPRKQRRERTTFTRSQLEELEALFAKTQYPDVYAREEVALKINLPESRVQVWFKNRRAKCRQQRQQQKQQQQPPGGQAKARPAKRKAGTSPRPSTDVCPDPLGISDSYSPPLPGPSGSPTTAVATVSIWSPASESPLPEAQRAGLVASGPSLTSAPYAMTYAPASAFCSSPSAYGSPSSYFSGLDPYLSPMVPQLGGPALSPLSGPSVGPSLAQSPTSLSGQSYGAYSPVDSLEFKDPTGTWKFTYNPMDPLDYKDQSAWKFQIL
Chain of HSF1 (Q00613 whole entry): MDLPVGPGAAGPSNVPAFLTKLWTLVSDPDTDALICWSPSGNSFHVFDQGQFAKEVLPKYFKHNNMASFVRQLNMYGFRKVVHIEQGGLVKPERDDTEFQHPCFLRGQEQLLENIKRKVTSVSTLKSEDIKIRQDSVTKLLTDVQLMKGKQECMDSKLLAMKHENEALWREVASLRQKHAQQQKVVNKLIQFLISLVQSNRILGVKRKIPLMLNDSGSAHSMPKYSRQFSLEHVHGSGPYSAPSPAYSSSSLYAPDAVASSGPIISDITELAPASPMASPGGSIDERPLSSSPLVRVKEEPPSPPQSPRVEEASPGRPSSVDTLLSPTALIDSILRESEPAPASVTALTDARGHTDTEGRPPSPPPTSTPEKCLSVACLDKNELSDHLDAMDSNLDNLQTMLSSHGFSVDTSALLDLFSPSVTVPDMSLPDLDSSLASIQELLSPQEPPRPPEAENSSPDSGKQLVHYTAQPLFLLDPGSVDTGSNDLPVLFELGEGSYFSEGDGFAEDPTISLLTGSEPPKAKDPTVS

With CCTTTT the binding signal (FEV) was 1.68 fold enrichment (6-mer frequency, TF over GST control), the binding signal (ETV5) was 1.56 fold enrichment (6-mer frequency, TF over GST control) and the binding signal (HSF1) was 1.37 fold enrichment (6-mer frequency, TF over GST control). For the same sequence, the binding signal (SPIC) was 1.83 fold enrichment (6-mer frequency, TF over GST control), the binding signal (ELF4) was 1.64 fold enrichment (6-mer frequency, TF over GST control) and the binding signal (ELK4) was 1.58 fold enrichment (6-mer frequency, TF over GST control). For the same sequence, the binding signal (ETV2) was 1.38 fold enrichment (6-mer frequency, TF over GST control), the binding signal (ELF3) was 1.68 fold enrichment (6-mer frequency, TF over GST control) and the binding signal (CRX) was 1.36 fold enrichment (6-mer frequency, TF over GST control). For the same sequence, the binding signal (ETV1) was 1.6 fold enrichment (6-mer frequency, TF over GST control), the binding signal (ERF) was 1.65 fold enrichment (6-mer frequency, TF over GST control) and the binding signal (ETV3L) was 1.69 fold enrichment (6-mer frequency, TF over GST control). For the same sequence, the binding signal (ETS2) was 1.46 fold enrichment (6-mer frequency, TF over GST control), the binding signal (SPDEF) was 1.55 fold enrichment (6-mer frequency, TF over GST control) and the binding signal (ETV7) was 1.53 fold enrichment (6-mer frequency, TF over GST control). For the same sequence, the binding signal (ELF5) was 1.61 fold enrichment (6-mer frequency, TF over GST control), the binding signal (ETV3) was 1.55 fold enrichment (6-mer frequency, TF over GST control) and the binding signal (ETV6) was 1.67 fold enrichment (6-mer frequency, TF over GST control).
